# Data as given in PMC7862700, “An all-to-all approach to the identification of sequence-specific readers for epigenetic DNA modifications on cytosine”.
# Tests used:
# Test in all cases: DAPPL (digital affinity profiling via proximity ligation, sequencing); 10 mM Tris-HCl pH 7.5, 50 mM NaCl, 1 mM DTT, 4% glycerol, room temperature, 30 min; GST-TFs on glutathione beads, 16-mer random dsDNA library, 0.1% formaldehyde crosslink after washing; high values mean tight binding
# [1] = target: T1, FEV (Homo sapiens, UniProt Q99581 1-238); details: protein: recombinant; tags: N-terminal GST; dsDNA, one strand shown
# T1 sequence: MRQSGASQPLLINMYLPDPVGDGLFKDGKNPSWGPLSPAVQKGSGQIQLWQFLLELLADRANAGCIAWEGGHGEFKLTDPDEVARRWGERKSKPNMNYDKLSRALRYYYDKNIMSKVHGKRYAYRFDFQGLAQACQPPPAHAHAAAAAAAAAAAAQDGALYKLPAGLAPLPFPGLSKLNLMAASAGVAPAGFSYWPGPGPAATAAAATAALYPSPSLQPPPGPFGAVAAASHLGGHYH
# Outline: (§1)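 GST fusions of human transcription factors were expressed in yeast and captured with glutathione beads. Once given DNA barcodes and pooled alongside a tag-only sample, they were incubated for 30 min at room temperature with 200 nmole of a random double-stranded 16-mer DNA library in Tris/NaCl/DTT/glycerol buffer, then washed, crosslinked (0.1% formaldehyde), proximity-ligated, PCR-amplified and sequenced on an Illumina NextSeq500. The binding signal of each hexamer is its read frequency for a factor divided by its frequency for the tag-only sample.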
# [2] = target: ETV5 (Homo sapiens, UniProt P41161 1-510); details: protein: recombinant; tags: N-terminal GST; dsDNA, one strand shown
# Chain of ETV5 (P41161 whole entry): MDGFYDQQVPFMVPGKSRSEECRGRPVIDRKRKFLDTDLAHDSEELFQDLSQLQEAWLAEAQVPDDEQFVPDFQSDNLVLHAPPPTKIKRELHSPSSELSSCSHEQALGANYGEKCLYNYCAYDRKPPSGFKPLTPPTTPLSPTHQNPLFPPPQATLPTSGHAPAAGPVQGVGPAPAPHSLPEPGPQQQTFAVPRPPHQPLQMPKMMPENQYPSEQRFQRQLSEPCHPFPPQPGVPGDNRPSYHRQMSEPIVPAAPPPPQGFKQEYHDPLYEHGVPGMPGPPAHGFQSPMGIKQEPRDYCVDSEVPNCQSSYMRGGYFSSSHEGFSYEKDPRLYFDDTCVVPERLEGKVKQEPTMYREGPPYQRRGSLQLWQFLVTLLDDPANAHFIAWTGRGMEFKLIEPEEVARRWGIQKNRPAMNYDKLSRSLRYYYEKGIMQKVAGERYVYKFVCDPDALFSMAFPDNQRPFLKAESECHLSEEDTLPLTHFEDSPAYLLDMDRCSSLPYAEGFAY
# Outline: as §1
# [3] = target: HSF1 (Homo sapiens, UniProt Q00613 1-529); details: protein: recombinant; tags: N-terminal GST; chain copies: 3; dsDNA, one strand shown
# Chain of HSF1 (Q00613 whole entry): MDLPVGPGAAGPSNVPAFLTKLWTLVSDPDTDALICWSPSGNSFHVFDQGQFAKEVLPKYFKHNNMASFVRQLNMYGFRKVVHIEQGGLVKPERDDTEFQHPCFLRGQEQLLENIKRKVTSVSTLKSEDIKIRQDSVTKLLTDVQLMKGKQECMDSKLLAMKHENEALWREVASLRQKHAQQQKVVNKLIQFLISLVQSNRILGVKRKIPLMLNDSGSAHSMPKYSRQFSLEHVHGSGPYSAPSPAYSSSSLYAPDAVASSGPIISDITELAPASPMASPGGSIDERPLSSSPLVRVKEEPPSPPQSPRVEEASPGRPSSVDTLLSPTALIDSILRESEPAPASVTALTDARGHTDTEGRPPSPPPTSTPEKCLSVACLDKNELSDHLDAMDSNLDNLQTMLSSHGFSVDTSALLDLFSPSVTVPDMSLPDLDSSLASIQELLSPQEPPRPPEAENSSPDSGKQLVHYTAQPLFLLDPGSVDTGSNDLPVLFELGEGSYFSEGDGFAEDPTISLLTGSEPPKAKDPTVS
# Outline: as §1
# [4] = target: T2, SPIC (Homo sapiens, UniProt Q8N5J4 1-248); details: protein: recombinant; tags: N-terminal GST; dsDNA, one strand shown
# T2 sequence: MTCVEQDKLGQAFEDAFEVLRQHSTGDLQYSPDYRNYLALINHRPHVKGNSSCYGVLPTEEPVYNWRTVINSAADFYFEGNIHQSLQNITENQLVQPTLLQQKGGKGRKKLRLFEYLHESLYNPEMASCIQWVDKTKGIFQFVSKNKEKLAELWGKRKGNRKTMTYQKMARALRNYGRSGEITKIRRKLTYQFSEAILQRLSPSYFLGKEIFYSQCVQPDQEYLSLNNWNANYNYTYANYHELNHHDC
# Outline: as §1
# [5] = target: ELF4 (Homo sapiens, UniProt Q99607 1-663); details: protein: recombinant; tags: N-terminal GST; dsDNA, one strand shown
# Chain of ELF4 (Q99607 whole entry): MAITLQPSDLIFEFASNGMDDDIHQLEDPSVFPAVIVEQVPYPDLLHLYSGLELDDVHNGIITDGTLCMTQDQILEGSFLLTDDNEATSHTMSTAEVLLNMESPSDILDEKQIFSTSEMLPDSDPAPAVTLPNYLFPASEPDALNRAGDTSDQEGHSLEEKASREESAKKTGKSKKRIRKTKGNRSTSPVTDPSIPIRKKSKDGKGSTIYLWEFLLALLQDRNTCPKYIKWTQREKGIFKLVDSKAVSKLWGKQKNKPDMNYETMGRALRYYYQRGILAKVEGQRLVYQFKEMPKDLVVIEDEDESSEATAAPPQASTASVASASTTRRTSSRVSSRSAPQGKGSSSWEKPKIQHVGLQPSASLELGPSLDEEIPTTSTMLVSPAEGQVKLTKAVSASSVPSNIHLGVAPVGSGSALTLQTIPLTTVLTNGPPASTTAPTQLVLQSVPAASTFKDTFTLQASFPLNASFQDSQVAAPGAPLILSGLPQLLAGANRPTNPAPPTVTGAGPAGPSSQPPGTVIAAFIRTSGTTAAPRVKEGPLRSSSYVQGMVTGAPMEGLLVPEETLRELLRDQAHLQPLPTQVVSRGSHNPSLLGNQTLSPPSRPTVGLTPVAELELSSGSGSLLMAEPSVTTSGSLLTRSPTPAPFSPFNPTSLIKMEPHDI
# Outline: as §1
# [6] = target: T3, ELK4 (Homo sapiens, UniProt P28324-2 1-405); details: protein: recombinant; tags: N-terminal GST; dsDNA, one strand shown
# T3 sequence: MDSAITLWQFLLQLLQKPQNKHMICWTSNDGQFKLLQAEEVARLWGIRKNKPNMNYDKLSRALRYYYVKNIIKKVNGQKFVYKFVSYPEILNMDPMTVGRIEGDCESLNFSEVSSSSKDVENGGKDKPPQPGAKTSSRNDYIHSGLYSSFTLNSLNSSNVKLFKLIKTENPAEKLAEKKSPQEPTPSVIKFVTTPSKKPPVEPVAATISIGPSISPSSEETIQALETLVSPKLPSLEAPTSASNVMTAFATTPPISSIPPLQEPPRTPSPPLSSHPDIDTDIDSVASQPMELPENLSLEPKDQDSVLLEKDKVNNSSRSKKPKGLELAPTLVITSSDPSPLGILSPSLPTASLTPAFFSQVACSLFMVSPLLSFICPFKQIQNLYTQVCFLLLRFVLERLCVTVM
# Outline: as §1
# [7] = target: T4, ETV2 (Homo sapiens, UniProt O00321 1-342); details: protein: recombinant; tags: N-terminal GST; dsDNA, one strand shown
# T4 sequence: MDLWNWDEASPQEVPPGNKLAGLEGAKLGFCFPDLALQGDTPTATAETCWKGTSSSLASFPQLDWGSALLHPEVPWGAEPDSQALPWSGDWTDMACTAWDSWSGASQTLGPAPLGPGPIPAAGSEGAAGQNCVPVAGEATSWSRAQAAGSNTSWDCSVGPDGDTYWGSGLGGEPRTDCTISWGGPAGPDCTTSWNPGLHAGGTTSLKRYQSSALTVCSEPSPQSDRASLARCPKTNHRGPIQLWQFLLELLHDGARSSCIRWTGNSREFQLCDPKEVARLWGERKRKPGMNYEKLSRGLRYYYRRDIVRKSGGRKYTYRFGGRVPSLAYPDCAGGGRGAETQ
# Outline: as §1
# [8] = target: T5, ELF3 (Homo sapiens, UniProt P78545 1-371); details: protein: recombinant; tags: N-terminal GST; dsDNA, one strand shown
# T5 sequence: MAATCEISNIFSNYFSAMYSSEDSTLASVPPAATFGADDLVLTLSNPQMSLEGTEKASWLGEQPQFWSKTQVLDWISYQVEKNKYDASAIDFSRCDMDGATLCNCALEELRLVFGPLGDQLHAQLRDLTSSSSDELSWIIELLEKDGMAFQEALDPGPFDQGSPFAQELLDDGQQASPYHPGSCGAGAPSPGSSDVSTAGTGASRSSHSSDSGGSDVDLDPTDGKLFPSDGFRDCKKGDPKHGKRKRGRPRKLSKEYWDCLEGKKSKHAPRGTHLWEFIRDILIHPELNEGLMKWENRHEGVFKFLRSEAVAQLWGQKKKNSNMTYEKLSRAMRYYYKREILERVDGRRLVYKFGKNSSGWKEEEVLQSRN
# Outline: as §1
# [9] = target: CRX (Homo sapiens, UniProt O43186 1-299); details: protein: recombinant; tags: N-terminal GST; dsDNA, one strand shown
# Chain of CRX (O43186 whole entry): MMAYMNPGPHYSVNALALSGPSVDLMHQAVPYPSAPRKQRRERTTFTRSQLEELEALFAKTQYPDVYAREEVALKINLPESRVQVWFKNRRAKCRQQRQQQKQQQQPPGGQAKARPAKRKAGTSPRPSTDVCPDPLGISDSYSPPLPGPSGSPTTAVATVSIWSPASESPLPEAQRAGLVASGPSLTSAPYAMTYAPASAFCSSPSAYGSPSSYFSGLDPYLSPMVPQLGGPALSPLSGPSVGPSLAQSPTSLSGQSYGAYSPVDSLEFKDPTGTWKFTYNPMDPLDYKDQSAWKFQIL
# Outline: as §1
# [10] = target: ETV1 (Homo sapiens, UniProt P50549 1-477); details: protein: recombinant; tags: N-terminal GST; dsDNA, one strand shown
# Chain of ETV1 (P50549 whole entry): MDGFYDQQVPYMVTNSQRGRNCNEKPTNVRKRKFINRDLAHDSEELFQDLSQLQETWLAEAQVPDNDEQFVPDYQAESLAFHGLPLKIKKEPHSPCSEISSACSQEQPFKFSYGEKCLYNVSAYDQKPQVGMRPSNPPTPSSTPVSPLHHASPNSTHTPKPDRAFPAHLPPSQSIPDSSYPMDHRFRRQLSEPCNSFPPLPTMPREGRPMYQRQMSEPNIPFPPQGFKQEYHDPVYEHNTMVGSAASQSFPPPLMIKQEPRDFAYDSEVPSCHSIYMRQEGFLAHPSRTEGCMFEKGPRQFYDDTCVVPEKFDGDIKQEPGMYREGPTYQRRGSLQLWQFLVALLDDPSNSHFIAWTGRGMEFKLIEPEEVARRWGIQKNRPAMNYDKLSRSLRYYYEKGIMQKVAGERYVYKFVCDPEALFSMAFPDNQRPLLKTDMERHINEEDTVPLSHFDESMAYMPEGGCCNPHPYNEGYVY
# Outline: as §1
# [11] = target: T6, ERF (Homo sapiens, UniProt P50548 1-548); details: protein: recombinant; tags: N-terminal GST; dsDNA, one strand shown
# T6 sequence: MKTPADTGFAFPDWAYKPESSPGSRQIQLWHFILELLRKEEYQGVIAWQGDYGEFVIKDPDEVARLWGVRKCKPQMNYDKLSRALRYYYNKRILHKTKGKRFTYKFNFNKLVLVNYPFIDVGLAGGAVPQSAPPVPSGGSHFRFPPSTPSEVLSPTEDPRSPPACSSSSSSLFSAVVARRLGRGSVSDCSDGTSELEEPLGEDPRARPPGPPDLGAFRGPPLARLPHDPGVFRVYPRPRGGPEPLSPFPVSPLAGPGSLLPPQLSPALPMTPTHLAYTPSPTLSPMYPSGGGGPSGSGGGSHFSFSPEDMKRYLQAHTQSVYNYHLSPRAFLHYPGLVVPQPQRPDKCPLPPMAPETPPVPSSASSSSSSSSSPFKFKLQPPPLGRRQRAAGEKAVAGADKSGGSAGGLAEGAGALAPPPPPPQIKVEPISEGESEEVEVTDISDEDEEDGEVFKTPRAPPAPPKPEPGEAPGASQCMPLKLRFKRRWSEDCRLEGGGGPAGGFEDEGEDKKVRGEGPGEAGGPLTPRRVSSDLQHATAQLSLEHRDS
# Outline: as §1
# [12] = target: T7, ETV3L (Homo sapiens, UniProt Q6ZN32 1-361); details: protein: recombinant; tags: N-terminal GST; dsDNA, one strand shown
# T7 sequence: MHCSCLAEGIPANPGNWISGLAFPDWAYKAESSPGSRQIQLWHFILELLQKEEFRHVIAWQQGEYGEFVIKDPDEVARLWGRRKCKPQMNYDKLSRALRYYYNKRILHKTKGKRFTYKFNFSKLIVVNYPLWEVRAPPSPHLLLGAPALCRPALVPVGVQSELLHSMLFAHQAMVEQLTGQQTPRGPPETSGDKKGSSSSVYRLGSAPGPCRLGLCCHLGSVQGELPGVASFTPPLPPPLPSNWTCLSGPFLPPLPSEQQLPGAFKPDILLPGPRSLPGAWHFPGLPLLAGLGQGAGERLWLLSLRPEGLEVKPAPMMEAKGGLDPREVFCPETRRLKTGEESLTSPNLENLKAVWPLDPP
# Outline: as §1
# [13] = target: T8, ETS2 (Homo sapiens, UniProt P15036 1-469); details: protein: recombinant; tags: N-terminal GST; dsDNA, one strand shown
# T8 sequence: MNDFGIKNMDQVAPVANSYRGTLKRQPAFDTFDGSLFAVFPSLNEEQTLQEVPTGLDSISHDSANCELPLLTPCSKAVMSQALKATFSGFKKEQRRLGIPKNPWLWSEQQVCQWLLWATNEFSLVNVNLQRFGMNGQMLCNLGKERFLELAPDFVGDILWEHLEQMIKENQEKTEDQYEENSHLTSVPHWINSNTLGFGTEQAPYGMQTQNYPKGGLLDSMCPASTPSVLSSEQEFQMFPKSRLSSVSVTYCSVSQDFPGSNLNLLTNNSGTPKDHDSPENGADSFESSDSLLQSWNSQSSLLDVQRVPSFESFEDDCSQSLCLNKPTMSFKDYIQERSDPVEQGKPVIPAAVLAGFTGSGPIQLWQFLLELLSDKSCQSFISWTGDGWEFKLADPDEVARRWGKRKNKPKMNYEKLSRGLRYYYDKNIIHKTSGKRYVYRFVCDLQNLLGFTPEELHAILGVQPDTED
# Outline: as §1
# [14] = target: T9, SPDEF (Homo sapiens, UniProt O95238 1-335); details: protein: recombinant; tags: N-terminal GST; dsDNA, one strand shown
# T9 sequence: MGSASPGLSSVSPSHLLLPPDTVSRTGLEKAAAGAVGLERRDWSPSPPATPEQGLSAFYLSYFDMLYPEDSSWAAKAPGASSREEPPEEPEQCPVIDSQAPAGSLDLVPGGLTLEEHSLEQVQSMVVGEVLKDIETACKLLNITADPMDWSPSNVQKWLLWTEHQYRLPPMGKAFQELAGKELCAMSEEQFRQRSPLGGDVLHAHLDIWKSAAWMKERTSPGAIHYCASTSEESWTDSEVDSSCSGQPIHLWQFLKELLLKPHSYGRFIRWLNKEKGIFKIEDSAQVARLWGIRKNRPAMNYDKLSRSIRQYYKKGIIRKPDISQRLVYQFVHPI
# Outline: as §1
# [15] = target: T10, ETV7 (Homo sapiens, UniProt Q9Y603 1-341); details: protein: recombinant; tags: N-terminal GST; dsDNA, one strand shown
# T10 sequence: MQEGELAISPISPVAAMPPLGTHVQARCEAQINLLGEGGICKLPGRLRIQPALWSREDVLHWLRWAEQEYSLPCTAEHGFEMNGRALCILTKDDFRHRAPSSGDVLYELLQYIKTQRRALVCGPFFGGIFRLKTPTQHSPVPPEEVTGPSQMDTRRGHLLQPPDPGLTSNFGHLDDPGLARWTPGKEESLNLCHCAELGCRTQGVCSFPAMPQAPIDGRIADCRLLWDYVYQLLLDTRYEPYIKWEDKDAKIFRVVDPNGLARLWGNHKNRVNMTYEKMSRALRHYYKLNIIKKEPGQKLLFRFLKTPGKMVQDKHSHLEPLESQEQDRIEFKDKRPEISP
# Outline: as §1
# [16] = target: T11, ELF5 (Homo sapiens, UniProt Q9UKW6-2 1-255); details: protein: recombinant; tags: N-terminal GST; dsDNA, one strand shown
# T11 sequence: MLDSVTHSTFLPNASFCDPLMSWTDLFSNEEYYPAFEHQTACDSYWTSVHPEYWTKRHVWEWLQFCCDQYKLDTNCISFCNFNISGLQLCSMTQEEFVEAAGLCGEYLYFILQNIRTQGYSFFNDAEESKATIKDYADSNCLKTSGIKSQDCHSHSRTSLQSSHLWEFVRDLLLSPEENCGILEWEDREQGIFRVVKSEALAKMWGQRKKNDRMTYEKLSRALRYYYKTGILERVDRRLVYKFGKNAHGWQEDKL
# Outline: as §1
# [17] = target: T12, ETV3 (Homo sapiens, UniProt P41162-2 1-143); details: protein: recombinant; tags: N-terminal GST; dsDNA, one strand shown
# T12 sequence: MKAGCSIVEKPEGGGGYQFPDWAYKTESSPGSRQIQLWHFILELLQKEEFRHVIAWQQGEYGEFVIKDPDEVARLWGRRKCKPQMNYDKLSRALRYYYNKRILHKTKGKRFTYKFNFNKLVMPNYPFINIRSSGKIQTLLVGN
# Outline: as §1
# [18] = target: ETV6 (Homo sapiens, UniProt P41212 1-452); details: protein: recombinant; tags: N-terminal GST; dsDNA, one strand shown
# Chain of ETV6 (P41212 whole entry): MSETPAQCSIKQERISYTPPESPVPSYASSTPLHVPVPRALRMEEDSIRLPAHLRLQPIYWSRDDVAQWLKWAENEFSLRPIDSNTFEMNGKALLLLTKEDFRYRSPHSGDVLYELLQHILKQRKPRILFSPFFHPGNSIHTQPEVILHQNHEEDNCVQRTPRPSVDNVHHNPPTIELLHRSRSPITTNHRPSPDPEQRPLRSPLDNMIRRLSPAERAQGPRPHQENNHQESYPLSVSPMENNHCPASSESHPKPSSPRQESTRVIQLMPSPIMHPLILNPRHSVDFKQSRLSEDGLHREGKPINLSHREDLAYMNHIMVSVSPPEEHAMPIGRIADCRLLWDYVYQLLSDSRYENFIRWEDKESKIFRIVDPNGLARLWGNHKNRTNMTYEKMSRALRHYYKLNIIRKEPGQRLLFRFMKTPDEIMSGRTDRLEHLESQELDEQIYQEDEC
# Outline: as §1
sequence,measurement,setting,value
ATTACA,binding signal,[1],"1.06 fold enrichment (6-mer frequency, TF over GST control)"
same,binding signal,[2],"1.07 fold enrichment (6-mer frequency, TF over GST control)"
same,binding signal,[3],"1.4 fold enrichment (6-mer frequency, TF over GST control)"
same,binding signal,[4],"1.15 fold enrichment (6-mer frequency, TF over GST control)"
same,binding signal,[5],"1.16 fold enrichment (6-mer frequency, TF over GST control)"
same,binding signal,[6],"1.2 fold enrichment (6-mer frequency, TF over GST control)"
same,binding signal,[7],"1.14 fold enrichment (6-mer frequency, TF over GST control)"
same,binding signal,[8],"1.16 fold enrichment (6-mer frequency, TF over GST control)"
same,binding signal,[9],"1.86 fold enrichment (6-mer frequency, TF over GST control)"
same,binding signal,[10],"1.17 fold enrichment (6-mer frequency, TF over GST control)"
same,binding signal,[11],"1.16 fold enrichment (6-mer frequency, TF over GST control)"
same,binding signal,[12],"1.1 fold enrichment (6-mer frequency, TF over GST control)"
same,binding signal,[13],"1.11 fold enrichment (6-mer frequency, TF over GST control)"
same,binding signal,[14],"1.18 fold enrichment (6-mer frequency, TF over GST control)"
same,binding signal,[15],"1.08 fold enrichment (6-mer frequency, TF over GST control)"
same,binding signal,[16],"1.08 fold enrichment (6-mer frequency, TF over GST control)"
same,binding signal,[17],"1.04 fold enrichment (6-mer frequency, TF over GST control)"
same,binding signal,[18],"1.15 fold enrichment (6-mer frequency, TF over GST control)"
